Data on 40 sequences can be found in the OligoGym collection.
Also: reference of the scale not given here.

The target in one experiment is TIMM44. Kind of experiment: pooled miR-30 sensor sort-seq; sequence = guide strand. Particulars: shRNA.
With TTCGTCATACTTCATCTTCATC, the sensor-assay potency score (higher = more potent) was -1.59.

On to TTCTTGTTTGACATTATCTAGC, for which the sensor-assay potency score (higher = more potent) is -0.514.

Regarding TAGCTTCATAGCACCAGTCTTT, the sensor-assay potency score (higher = more potent) is -0.701. On the same count and under the same terms, in the case of TTGACATTATCTAGCAAGCCGG it was -1.12. Sequence TTGTTTGACATTATCTAGCAAG gave a sensor-assay potency score (higher = more potent) of -0.93.

The next experiment has as its target TIMM50. The description is as above. Particulars: shRNA.
In turn, TGTCCATCCATGTATCTTGTGG showed a sensor-assay potency score (higher = more potent) of -0.521. With TGAAATATCCTTTACATGGTGT, the sensor-assay potency score (higher = more potent) is 0.0469. In turn, TATCAATGAGTGGAAACGCAGT came in with a sensor-assay potency score (higher = more potent) of -1.04. In turn, TACATGGTGTCCATCCATGTAT registered a sensor-assay potency score (higher = more potent) of -1. On the same count and under the same terms, in the case of ATTCAGACATGAAATATCCTTT it was 0.389.

The sequence TAGACGACGCTCACAGTCCCAC showed a sensor-assay potency score (higher = more potent) of -0.936.

In turn, TTTGCTTCTGACTAGTCTCCTG registered a sensor-assay potency score (higher = more potent) of -0.00854. Turning to TTGCTTCTGACTAGTCTCCTGG, the sensor-assay potency score (higher = more potent) is -0.18. In turn, TTCTGCTTGTTGGACTTGGAGA displayed a sensor-assay potency score (higher = more potent) of -1.03. For TTGAAATATTTGTATGTCCGGC, the sensor-assay potency score (higher = more potent) was -0.0672. TGATCATCTGTCTATAATCTTT came in with a sensor-assay potency score (higher = more potent) of -1.49.

In another experiment the target is TJP3. Described as above. Particulars: shRNA.
TCGTAGTCGCTGTTAACGCGGC: the sensor-assay potency score (higher = more potent) was -0.824. With TTCAGTGACAGGTTCTGGCTAG, the sensor-assay potency score (higher = more potent) was determined as 0.155. The same measure, in the same setting: in the case of TTCTGGAATCTACTGAACTTTC it was -1.4; in that of TTGAGCTCCTGGTACCAGGTGT, 0.444.

Sequence TACCACGTCAGATACAACCATG came in with a sensor-assay potency score (higher = more potent) of -1.34. Take TTCATCTGCACGTCCTGCCGTG: the sensor-assay potency score (higher = more potent) is -0.0273. The sequence ATCGTCTTCATCCGAGTCCTGG had a sensor-assay potency score (higher = more potent) of -0.452. The sequence TAGAATGAGATCTCCTTCCTGC had a sensor-assay potency score (higher = more potent) of 0.597. Same read-out and setting: as for TCTAGTTTGATGATCTTGGAGG, the figure is -0.916; as for ATAGGTTCGCATGCTGTCCTGT, -0.0267. Consider TTGACGCCAAACTCTTCGCTGT, for which the sensor-assay potency score (higher = more potent) was -0.592. TACAACCATGGATCCACCGGGC yielded a sensor-assay potency score (higher = more potent) of -0.563.

Another experiment addresses TKT. Described as above. Particulars: shRNA.
TCCTTTTTGAAGATCTCCGAGA gave a sensor-assay potency score (higher = more potent) of -0.964. Take TTGAAGATCTCCGAGAAGGTGG: the sensor-assay potency score (higher = more potent) was found to be 0.421. TTGATGTGGGGACTGACCGAAA registered a sensor-assay potency score (higher = more potent) of -0.805. Sequence TAGATGATGGCATTTTCTGGGC came in with a sensor-assay potency score (higher = more potent) of -0.904. Consider TTGTCGAAGTATTTGCCGGTGT, for which the sensor-assay potency score (higher = more potent) was -0.129. With TTTTTGCTCTGGATCTGGCTGT, the sensor-assay potency score (higher = more potent) came to 0.312.

TTGTCCAGCTTATAGATGCTGG: the sensor-assay potency score (higher = more potent) was -1.07. The sequence TTGCTCTTCAGGACCACCTTGG gave a sensor-assay potency score (higher = more potent) of -0.197. The sequence TAAAAGACAGTTGATGTGGGGA came in with a sensor-assay potency score (higher = more potent) of 0.52. Sequence TTTCTTTCTTCAGCAGTTCGGC showed a sensor-assay potency score (higher = more potent) of -0.762. As for TTGTCCCCAACTTTGTAGCTGG, the sensor-assay potency score (higher = more potent) is -0.755. TTCTGGTAGATGTCCATCTGGT gave a sensor-assay potency score (higher = more potent) of -0.51.
